Reference: PubChem BioAssay AID1851 (National Center for Advancing Translational Sciences (NCATS), 2009)
In all, about 16,000 compounds went through this assay and about 4,000 (25%) were called active. Inconclusive results (about 26%) are left out. A selection follows. A number with no mark means an inactive call. The call rests on the fitted dose curve; in most records, active means well fitted curve in the direction sought with a large enough effect; inconclusive means small, poorly fitted or top-dose-only effect, or effect the other way; inactive means no such curve, though single readings can be large or run the other way.

What follows are compounds tested against Cytochrome P450 2C9 (Homo sapiens) (UniProt P11712) (assay: Cytochrome panel assay with activity outcomes). Conditions: recombinant CYP, pro-luciferin dealkylation, luminescence, p450-cyp2c9; series mostly up to 57.1 µM; activity, negative = inhibition: at the top concentration.
On the % scale 0 is the no-effect control and ±100 the full control effect.

Cytochrome P450 2C9 (Homo sapiens), sequence (P11712 whole entry, looked up): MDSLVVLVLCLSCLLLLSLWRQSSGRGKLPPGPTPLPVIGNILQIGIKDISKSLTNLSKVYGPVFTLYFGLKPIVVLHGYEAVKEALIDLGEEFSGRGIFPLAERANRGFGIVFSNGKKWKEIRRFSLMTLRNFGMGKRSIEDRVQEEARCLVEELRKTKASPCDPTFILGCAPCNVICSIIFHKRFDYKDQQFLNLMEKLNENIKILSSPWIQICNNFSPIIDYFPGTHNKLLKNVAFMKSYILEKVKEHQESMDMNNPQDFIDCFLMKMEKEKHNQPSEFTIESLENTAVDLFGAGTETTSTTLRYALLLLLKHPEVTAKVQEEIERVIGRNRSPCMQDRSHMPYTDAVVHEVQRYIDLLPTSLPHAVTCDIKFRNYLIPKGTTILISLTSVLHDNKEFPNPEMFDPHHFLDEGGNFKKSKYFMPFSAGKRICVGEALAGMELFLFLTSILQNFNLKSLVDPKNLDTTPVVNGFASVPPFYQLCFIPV

| Structure (SMILES) | activity, negative = inhibition | AC50 |
| --- | --- | --- |
| N#Cc1ccc(C(c2nnnn2Cc2ccccc2)N2CCCC2)cc1 (stereo not drawn) | -67% | – |
| Cc1ccc(-n2c(O)c(/C=N/n3cnnc3)c3ccccc3c2=O)cc1 | – | 0.794 µM (active) |
| NN(CC(=O)O)CC(=O)O | 17.7% [at 11.4 µM] | – |
| O=C(O)Cc1ccc2ocnc2c1 | -22.7% | – |
| O=C(Nc1cccc(F)c1)Nc1ccccn1 | – | 25.1 µM (active) |
| O=C(O)CC(O)C(=O)O (stereo not drawn) | -7.21% | – |
| CN(C)CCNC(=O)C(C(=O)c1ccc(F)cc1)n1ccccc1=O (stereo not drawn) | -16.9% | – |
| COc1ccccc1NC(=O)C(C/C=C(\C)Cl)C(C)=O (stereo not drawn) | -5.41% | – |
| c1cncc(CNc2cc(-c3ccoc3)ncn2)c1 | 2% [at 2.29 µM] | – |
| COc1ccc(/C=N/n2c(C)nnc2C)c(OC)c1 | -19.1% | – |
| Cc1noc(C)c1C(=O)N1CCC2(CCN(Cc3cc(C(F)(F)F)cc(C(F)(F)F)c3)CC2)CC1 | -4.95% | – |
| NCCC(=O)O | 6.29% | – |
| COc1cccc(/C=N/NC(=O)c2nc(-c3ccccc3)cc(-c3ccccc3)n2)c1 | 11.1% | – |
| CC(=O)[C@H]1CC[C@H]2[C@@H]3C=CC4=CC(=O)CC[C@@]4(C)[C@H]3CC[C@]12C | -25% [at 25.6 µM] | – |
| CC(C)Cn1c(SCc2nc3ccccc3c(=O)[nH]2)nc2ccccc2c1=O | – | 2 µM (active) |
| CN(C)C(=O)c1ccc(-c2cc(NCc3ccccc3)ncn2)cc1 | 6.12% [at 2.29 µM] | – |
| COC(=O)C/C=C\[C@@H](C)[C@@H](/C=N\O[C@@H]1O[C@H](COC(C)=O)[C@H](OC(C)=O)[C@H](OC(C)=O)[C@H]1OC(C)=O)OC | -21% [at 11.4 µM] | – |
| COc1ccccc1-c1cc(NCc2cccnc2)ncn1 | -17.3% [at 2.29 µM] | – |
| CCNc1ncc2nc(C)c(=O)n(Cc3ccc(F)cc3)c2n1 | 18.9% | – |
| CC(C)Nc1nc(Oc2ccc(Cl)cc2)cc(C(F)(F)F)n1 | – | 15.8 µM (active) |
| FC(F)(F)c1ccccc1-c1nc(NCc2cccnc2)c2ccccc2n1 | -20.3% [at 2.29 µM] | – |
| CC1=CC(=O)N(c2cccc(C(F)(F)F)c2)C1c1ccc(Cl)cc1 (stereo not drawn) | – | 12.6 µM (active) |
| CCCCCCN(CCCCCC)C(=O)Cc1c(-c2ccc(Cl)cc2)[nH]c2ccc(Cl)cc12 | -16.9% | – |
| O=C(c1ccncc1)N1CCC2(CC1)CN(C(c1ccccc1)c1ccccc1)C2 | – | 10 µM (active) |
| CCN(CC)CCn1c(=S)[nH]c2cc3c(cc2c1=O)OCO3 | -28.2% | – |
| NC(=O)Cn1c(=O)n(Cc2ccco2)c(=O)c2c3c(sc21)CCCCC3 | – | 11.2 µM (active) |
| COCCn1c(=O)c(-c2cc(F)cc(F)c2)nc2cnc(N3CCOCC3)nc21 | 2.7% | – |

| Structure (SMILES) | activity, negative = inhibition | AC50 |
| --- | --- | --- |
| CCCCNC(=O)C1CC(=O)N(CCC(C)C)C1 (stereo not drawn) | -21.3% | – |
| Cc1ccc(-c2nnn(CC(=O)N(c3ccccc3)C(C(=O)NCC3CCCO3)c3ccc(Cl)cc3)n2)cc1 (stereo not drawn) | – | 0.708 µM (active) |
| Clc1ccc(-c2csc(N3CCC(c4ccccc4)C3)n2)cc1 (stereo not drawn) | – | 14.1 µM (active) |
| O=c1c2ccccc2nc2n1C(CSCc1cccc(C(F)(F)F)c1)CS2 (stereo not drawn) | – | 2 µM (active) |
| COC(=O)N1CCC2(CCCN(Cc3ccc(C#N)cc3)C2)CC1 | – | 12.6 µM (active) |
| Cc1c(C)n(C(=O)CN2CCC(C)CC2)c2ccccc12 | 28.1% | – |
| CC(CCc1ccccc1)NC(=O)/C=C/c1ccccc1 (stereo not drawn) | – | 7.08 µM (active) |
| O=C(OC(C(=O)NC1CCCC1)c1ccncc1)C1=Cc2ccccc2OC1 (stereo not drawn) | – | 2.82 µM (active) |
| Cc1nn(CCc2n[nH]c(=S)n2-c2ccc(F)c(Cl)c2)c(C)c1[N+](=O)[O-] | -22% | – |
| O=C(NC(=S)NNC(=O)c1cccs1)c1ccco1 | – | 15.8 µM (active) |
| COc1ccccc1N1CCN(CCCCNS(=O)(=O)c2cccc3c(N(C)C)cccc23)CC1 | -10.7% | – |
| CCCCN(CC)Cc1ccc(CNC(=O)Nc2ccc(OC)cc2OC)o1 | -24.1% | – |
| O=C(CCN1C(=O)C2C3C=CC(C3)C2C1=O)Nc1ccc2ncccc2c1 (stereo not drawn) | -29.9% | – |
| C[N+]1(C)C[C@@H](O)C[C@@H]1C(=O)[O-] | 15.9% [at 25.6 µM] | – |
| CN1CCc2c(c3ccccc3n2C)C1 | -11.6% | – |
| COc1ccccc1-c1cc(C(F)(F)F)nc(S(=O)(=O)CCCC(=O)NC(C)C)n1 | 20.8% | – |
| CCOc1ccc2[nH]c(=O)c(CN(CCc3ccccc3)C(=O)N3CCCC3)cc2c1 | – | 7.94 µM (active) |
| CNc1cc(N2CCCCCC2)ccc1[N+](=O)[O-] | – | 6.31 µM (active) |
| Cc1noc(C)c1-c1cncnc1Nc1ccccc1 | -0.353% [at 2.29 µM] | – |
| COc1cccc(NC(=O)C2c3cc(OC)c(OC)cc3C(=O)N(C)C2c2cccnc2)c1 (stereo not drawn) | -19.8% | – |
| O[C@]1(c2ccccc2)c2ccccc2NC2=NCCN21 | 3.96% [at 11.4 µM] | – |
| N[C@@H](COP(=O)(O)O)C(=O)O | 1.4% | – |
| O=C(O)C[C@@H]1CCCc2ccccc2[C@H]1O | 11.1% | – |
| NC[C@@H]1O[C@H](c2ccccc2)Cc2c1ccc(O)c2O | – | 6.31 µM (active) |
| Cc1ccc(NC(=S)Nc2ccc(Br)cc2)cc1 | -21.4% | – |
| COc1cccc(-c2cncnc2NCCc2cnc[nH]2)c1 | – | 0.251 µM (active) |
